Many of the other results were omitted from the sample, so hits are more common in it than they were.
LmPK inhibitor: qHTS Assay for Inhibitors of Leishmania Mexicana Pyruvate Kinase (LmPK); Q27686; AID 1721, 2009; purified LmPK, Kinase-Glo ATP luminescence, 1 h; Potency, µM (titrated, usually from 57.5 µM), for inactives: at the top dose activity change, negative = inhibition, hits mostly inhibitors; 290,000 compounds, 0.37% hits; note: potency is the fitted concentration of half-maximal effect; % is set by controls: 0 for no effect and ±100 for the full control effect
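Purified LmPK (0.1 nM) with 0.5 mM PEP and 0.1 mM ADP in imidazole buffer pH 7.2 with MgCl2/KCl, 1 h at room temperature. ATP formed was read by luciferase luminescence and normalized to no-enzyme and uninhibited controls.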
Shiga toxin inh: A qHTS for Small Molecule Inhibitors of Shiga Toxin. 290,000 compounds, 9.2% hits. Vero cells, Shiga toxin protein synthesis inhibition reporter. inhibition, % at 38.7 µM; in the data active = inhibition mostly above about 28%, no sharp cut-off; inactive = mostly below about 43%; note: 0% is about no effect
Cycloheximide cs: Cycloheximide Counterscreen for Small Molecule Inhibitors of Shiga Toxin. cell reporter, cycloheximide protein synthesis inhibition counterscreen. max response, %. 300,000 compounds, 12% hits. AID 2314, 2010; in the data active = max response mostly above about 13%, no sharp cut-off; inactive = mostly below about 14%; note: read at 38.3 µM for the half of the compounds with a filed dose; 0% is about no effect
Sm TGR inh: qHTS Assay for the Inhibitors of Schistosoma Mansoni Peroxiredoxins. AID 485364, 2010. purified TGR, DTNB reduction, TNB absorbance 405 nm. 360,000 compounds, 3% hits. Potency, µM (titrated, usually from 114 µM), for inactives: at the highest dose activity change, negative = inhibition, most hits filed as inhibitors; note: potency is the fitted concentration of half-maximal effect; % is set by controls: 0 for no effect and ±100 for the full control effect; nearly all actives have a fitted effect of over 60% in size
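Kinetic colorimetric format: TGR-catalysed, NADPH-driven DTNB reduction monitored via TNB absorbance. Enzyme dispensed at 20 nM; compound exposure 15 min at room temperature before reaction start.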
TbPYK inhibitor: qHTS of Trypanosoma Brucei Inhibitors; pyruvate kinase (Trypanosoma brucei), Q57TT1; TbPYK enzyme, Kinase-Glo Plus ATP luminescence, 45 min; Potency, µM (highest dose often 76.8 µM), without a hit: top-dose activity, negative = inhibition, hits mostly inhibitors; 410,000 compounds, 0.12% hits; AID 624173, 2012; note: potency is the fitted concentration of half-maximal effect; % is set by controls: 0 for no effect and ±100 for the full control effect; nearly all actives have a fitted effect of over 50% in size
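In this concentration-response screen, enzyme-free wells defined baseline while DMSO plates tracked drift. Each reaction combined TbPYK, substrate, compound and 130 uM ADP for 45 min at room temperature. Kinase-Glo Plus luminescence gave the signal.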
FBPA Giardia inh: qHTS Assay for Inhibitors of Fructose-1,6-bisphosphate Aldolase from Giardia Lamblia. A8B2U2. purified Giardia FBPA. Potency, µM (highest dose often 59.6 µM), without a hit: at the highest dose activity, negative = inhibition, hits mostly inhibitors. 290,000 compounds, 0.71% hits; note: potency is the fitted concentration of half-maximal effect; % is set by controls: 0 for no effect and ±100 for the full control effect; nearly all actives have a fitted effect of over 55% in size
Target sequence (A8B2U2 whole entry, looked up): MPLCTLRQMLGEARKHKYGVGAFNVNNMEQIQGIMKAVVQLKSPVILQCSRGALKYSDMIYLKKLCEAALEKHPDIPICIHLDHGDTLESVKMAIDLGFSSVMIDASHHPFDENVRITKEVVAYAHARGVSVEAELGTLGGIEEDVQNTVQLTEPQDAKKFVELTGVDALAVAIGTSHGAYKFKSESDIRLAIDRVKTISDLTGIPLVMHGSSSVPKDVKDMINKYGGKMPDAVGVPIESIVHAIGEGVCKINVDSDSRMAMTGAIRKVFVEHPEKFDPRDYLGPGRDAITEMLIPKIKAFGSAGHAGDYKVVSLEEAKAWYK
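Giardia FBPA (40 nM reagent) was preincubated 10 min at RT with compound (up to 57.5 uM final), then substrate plus GAPDH/TPI/NAD/arsenate coupling system with diaphorase/resazurin was added; resorufin fluorescence (525/598 nm) was read after 20 min.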
* = called active by the depositor; ? = inconclusive; / = no result given; ! = repeats disagree. Unless noted, calls come from the whole dose curve; as a rule, active = well fitted curve in the direction sought with a large enough effect; inconclusive = small, poorly fitted or top-dose-only effect, or another doubt; inactive = no such curve, though single readings can be large; an effect the other way counts as inactive or inconclusive.

SMILES	LmPK inhibitor	Shiga toxin inh	Cycloheximide cs	Sm TGR inh	TbPYK inhibitor	FBPA Giardia inh
CCOC(=O)c1sc(Nc2nc3c(OC)cccc3s2)cc1C	2.0%	107.9*	52.7*	3.6%	-12.4%	-19.5%
Cc1cccc(-c2noc(CCC(=O)NCc3ccco3)n2)c1	2.5%	17.3	6.8	-6.1%	3.2%	4.0%
O=C(CSc1cccc[n+]1[O-])c1ccccc1Br	3.6%	22.5	11.6	-0.4%	1.7%	-10.3%
CCc1cccc(C)c1NC(=O)Cn1cc2c(n1)CCCCC2	/	/	/	0.0%	-4.9%	/
CC1(C)CC(=O)C2=C(C1)Nc1ccccc1NC2c1cc(Cl)ccc1O (configuration not stated)	3.3%	1.8	6.9	10.4%	-3.5%	-0.3%
O=C(c1ccc(Cl)s1)N1CCN(c2ncccn2)CC1	3.3%	-6.5	0.9	6.5%	1.3%	6.0%
Cc1ccc(/C=C(\C#N)C(=O)N2CCCC2)c(C)c1	-7.2%	124.6*	36.8*	1.8%	0.1%	-0.1%
CC(=O)N1SC(N)=NC1c1ccccc1 (configuration not stated)	-7.3%	64.4*	18.9	-2.5%	2.7%	8.8%
COc1ccc(-n2nnnc2SCC(=O)NC(=O)Nc2ccc3c(c2)OCCO3)cc1	5.0%	92.0*	21.2*	-0.8%	-5.3%	0.0%
CC(C)c1ccc(-c2noc(C3CCCN(C(=O)c4ccc(F)cc4F)C3)n2)cc1 (configuration not stated)	-7.4%	37.6*	54.7*	-1.6%	-6.3%	-0.3%
COc1cccc(C(=O)C2CCCN(Cc3ccccn3)C2)c1 (configuration not stated)	4.0%	3.2	-2.2	-9.1%	-20.0%	-2.6%
Cc1ccc2c(Cl)c(C(=O)Nc3cc(C)on3)sc2c1	-3.2%	77.7*	31.4*	-1.7%	1.3%	1.5%
Cc1ccc(C)c2c1c1ccccc1n2C	1.2%	41.6	19.7*	1.7%	-1.5%	-0.1%
CCc1ccc(CCC(=O)Nc2ccc(C)c(C)c2)o1	2.5%	57.6*	39.8*	?	-4.4%	5.0%
COc1ccc(/C=N/NC(=O)c2cccc(NC(=O)c3ccc(Cl)cc3)c2)c(OC)c1	3.0%	31.1*	12.3	-16.7%	-11.5%	9.6%
COC(=O)C1=C[C@@H](C(=O)OC)[C@@H]2C3=C(C(=O)[C@@]2(C)NC(=O)c2ccccc2)[C@H](C)[C@@H]2C(=O)N(c4ccccc4)C(=O)[C@@H]2[C@@H]3C1	/	13.5	7.6	/	/	-0.8%
c1ccc(C[n+]2c(-c3ccccc3)csc2Nc2ccccc2)cc1	3.2%	35.5	15.1*	-0.8%	-0.2%	6.3%
O=C(/C=C/[C@H]1O[C@@H](n2cnc3c(NC(=O)c4ccccc4)ncnc32)[C@H](O)[C@@H]1O)N[C@@H](CO)Cc1c[nH]c2ccccc12	/	/	/	/	-0.3%	/
CCN(CC)C(=O)Cn1ncc2c([nH]c3ccc(C)cc32)c1=O	/	/	/	3.1%	-3.0%	/
CC#CC(=O)Nc1cc2c(Nc3ccc(F)c(Cl)c3)ncnc2cn1	/	-9.5	-2.9	/	/	?
COc1ccc(/C=C2/C(=O)N(c3nc4ccccc4s3)N=C2CSc2ccc(Cl)cc2)cc1	-1.4%	14.2	13.5*	-14.4%	-0.9%	-14.2%
CCCn1nnc(NC(=O)c2ccc(-c3cccc(Cl)c3)o2)n1	-1.8%	139.8*	41.0*	-38.9%	4.2%	-0.3%
COc1ccc(C2CC(c3ccc4ccccc4c3)=NN2C(=O)CSc2ncccn2)cc1 (configuration not stated)	1.3%	43.1*	14.8*	-5.7%	-7.8%	-2.0%
O=C(COc1ccc(Cl)cc1)NNC(=O)c1ccccc1C(=O)O	2.3%	-20.9	-3.9	-2.6%	5.7%	/
CC1(c2ccncc2)Nc2ccccc2-c2nc3ccccc3n21 (configuration not stated)	-5.0%	28.5	16.0*	-16.5%	-3.5%	-13.3%
COc1cccc(NC(=O)Nc2ccc3c(c2)nc(C)n3C)c1	?	58.3*	26.1*	22.6%	-8.1%	-2.1%
COc1ccc(C(=O)Nc2ccc3c(c2)OCCO3)cc1[N+](=O)[O-]	0.5%	30.6*	17.9*	5.3%	1.8%	-0.1%

Screening data from PubChem BioAssay.
